Screening results as filed in PubChem.
Sampled rows, rich in hits. Any-hit rate of the full collection: about 21%.
CHX counter – counter-screen for Shiga toxin inhibitors: cycloheximide protein synthesis inhibition; cell reporter, cycloheximide protein synthesis inhibition counterscreen; max response, %; 300,000 tested, 12% active; AID 2314; in the data active = max response mostly above about 13%, no sharp cut-off; inactive = mostly below about 14%; note: read at 38.3 µM for the half of the compounds with a filed dose; 0% is about no effect
Shiga inhibitor – Shiga toxin inhibition; Vero cells, Shiga toxin protein synthesis inhibition reporter; inhibition, % at 38.7 µM; 290,000 tested, 9.2% active; in the data active = inhibition mostly above about 28%, no sharp cut-off; inactive = mostly below about 43%; note: 0% is about no effect
HCMV inh – human cytomegalovirus inhibition. HFF cells, HCMV-luciferase reporter, 72 h; hits give low values. activity change, negative = inhibition, % at 57.5 µM. 410,000 tested, 4.5% active; in the data active = activity change below about -60%; inconclusive = no clear call, values can overlap the other calls; inactive = above about -39%; note: % is set by controls: 0 for no effect and ±100 for the full control effect
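Luciferase read-out from HCMV-luciferase-infected HFFs (MOI 1 PFU/cell) 72 h post infection at 37C; compounds added after 16 h cell attachment; activity normalized between buffer-only basal and Salinomycin (10uM) inhibitor controls.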
HCV inhibitor – inhibitors of hepatitis C virus infection | Huh7.5.1 HCVcc-Cre infection, luciferase reporter, 44 h | Potency, µM (highest dose often 41.8 µM), for inactives: at the top dose activity change, negative = inhibition, most hits filed as inhibitors | 340,000 tested, 3.4% active; note: potency is the fitted concentration of half-maximal effect; % is set by controls: 0 for no effect and ±100 for the full control effect
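Antiviral activity was scored by luciferase reporter output from cells infected with HCVcc-Cre (~0.5 moi) in presence of compound, 44 h infection period, cells seeded 1,000/well 4 h prior.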
Pf growth 48h – P. falciparum growth inhibition at 48 hours (one generation) | P. falciparum luciferase growth in erythrocytes, 48 h | Potency, µM (highest dose often 28.7 µM), for inactives: at the top dose activity change, negative = inhibition, actives largely listed as inhibitors | 310,000 tested, 5.9% active | AID 504832; note: potency is the fitted concentration of half-maximal effect; % is set by controls: 0 for no effect and ±100 for the full control effect
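Read-out is firefly luciferase luminescence from an integrated reporter in P. falciparum, so falling signal marks reduced parasite growth. Infected erythrocytes were at 2% hematocrit and 0.1% parasitemia (final) in Albumax-supplemented RPMI 1640.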
Pf growth 96h – P. falciparum growth inhibition at 96 hours; Potency, µM (doses to about 28.7 µM), inactives show at the top dose activity change, negative = inhibition, actives largely listed as inhibitors; AID 504834; 320,000 tested, 6.9% active; P. falciparum luciferase reporter growth, 96 h; note: potency is the fitted concentration of half-maximal effect; % is set by controls: 0 for no effect and ±100 for the full control effect
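Two-generation exposure (96 h) targets delayed-death phenotype. Reporter parasites carrying integrated firefly luciferase, in red cells at 2% hematocrit and 0.05% parasitemia final, kept at 37 C, 5% CO2; luminescence loss indicates inhibition.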
Starred values were filed as active, the others as inactive; i = inactive; ? = inconclusive; / = not tested or not shown; + = active, no number; ! = a repeat was not active. Unless noted, calls come from the whole dose curve; as a rule, active = well fitted inhibition curve with a large enough effect; inconclusive = small, poorly fitted or top-dose-only effect, or another doubt; inactive = no such curve, though single readings can be large or run the other way.

SMILES	CHX counter	Shiga inhibitor	HCMV inh	HCV inhibitor	Pf growth 48h	Pf growth 96h
COc1ccc(NC(=O)C(NC(=O)Cc2cccs2)c2ccc(OC)cc2)cc1 (stereo unspecified)	/	/	-8.4	/	/	/
CC(=O)NC(Cc1cccc(C)c1)C(=O)NC1CCN(C(=O)NCc2ccccc2)CC1 (stereo unspecified)	-6.1	16.2	41.3	8.1%	1.9%	-2.2%
Cc1ccc(-c2nc3ccccc3c(=O)n2-c2cccc(O)c2)cc1	1.3	30.2	?	-5.6%	-11.2%	-0.3%
CCS(=O)(=O)c1ccc2oc(Nc3ccccc3C)nc2c1	54.2*	68.9*	10.7	-12.2%	127.9%	i
Cc1cc(NS(=O)(=O)c2cn(C)c(C)n2)ccc1Br	/	/	-6.3	/	/	/
Cc1ccc(Nc2ncnc3c2nnn3Cc2ccccc2)cc1	23.4*	49.5*	80.0	?	67.2%	-45.8%
COc1ccccc1C1CCN(c2ccc([N+](=O)[O-])c(OC)c2)CC1	34.7*	64.4*	26.0	?	-13.0%	0.0%
CCCC(C)C(=O)Nc1nc(C)c(-c2csc(Nc3cc(Cl)ccc3C)n2)s1 (stereo unspecified)	-1.6	-20.1	-36.5	?	?	?
COc1ccc(CNC(=O)Cc2c(C)c3cc4c(C)coc4c(C)c3oc2=O)cc1	/	/	35.4	/	/	/
COc1ccc(-c2cc(=O)c3c(O)c(OC)c(O)cc3o2)cc1	37.3*	45.5*	32.9	-24.9%	188.7%	409.5%
Cc1ccc2c(CN3CCOCC3)cc(=O)oc2c1	-2.1	-7.9	-3.4	9.5%	32.6%	-12.3%
N#Cc1ccc(-c2cccnc2)nc1SCc1ccc(Cl)c(Cl)c1	-2.5	-4.2	-35.5	11.2µM*	9.28µM*	?
CC(O)(c1cccnc1)c1nc(-c2ccc(S(C)(=O)=O)cc2)cs1 (stereo unspecified)	/	/	-30.3	/	/	/
O=C(CNC(=O)c1ccc(Br)o1)NNC(=O)c1ccccc1O	/	/	29.3	16.0%	43.3%	4.6%
COc1ccc(C[C@H](N)C(=O)N[C@H]2[C@@H](O)[C@H](n3cnc4c(N(C)C)ncnc43)O[C@@H]2CO)cc1	/	/	-98.4*	0.316µM*	0.104µM*	0.165µM*
CC1CC(C)CN(C(=O)c2cc3cc(Br)cc(Br)c3o2)C1 (stereo unspecified)	31.1*	40.8*	1.3	-14.7%	-4.9%	0.5%
O=c1cc(-c2ccccc2)nc2c(-c3ccccc3)c(C(F)(F)F)[nH]n12	1.7	-6.1	-23.8	-1.5%	13.3%	2.3%
CCc1ccc(N(C(=O)c2snc(C(N)=O)c2N)C(C(=O)NCC2CCCO2)c2cccs2)cc1 (stereo unspecified)	36.6*	56.9	-38.6	?	?	10.1%
CCCCSc1nc(SCC(=O)NCc2ccco2)c2c3c(sc2n1)COC(C)(CC)C3 (stereo unspecified)	1.8	0.4	-23.8	16.7%	?	9.28µM*
Cc1ccc(-c2csc(NC(=O)c3cccc([N+](=O)[O-])c3C(=O)O)n2)cc1	30.4	54.6	42.6	16.4%	12.8%	41.3%
CC(=O)N1CCCc2cc(S(=O)(=O)N3CCCC(C(=O)N4CCN(c5ccccc5)CC4)C3)ccc21 (stereo unspecified)	4.2	-18.2	+!	11.2µM*	?	-0.1%
Cc1cc(/C=N/NC(=O)c2ccncc2)c(C)n1-c1cccc(C(F)(F)F)c1	7.9	5.8	-12.7	?	?	34.1%
COCc1cccc(-c2cccc3c2COCC(=O)N3Cc2ccccc2)c1	/	/	-4.7	/	/	/
O=C(NCc1cccnc1)/C(=C\c1ccc(-c2cccc(Cl)c2)o1)S(=O)(=O)c1ccccc1	-13.0	-13.9	-102.6*	?	9.28µM*	?
CCCn1ccc2c(OCC(=O)NCc3ccccc3Cl)cccc2c1=O	/	/	10.9	/	/	/
SMILES	CHX counter	Shiga inhibitor	HCMV inh	HCV inhibitor	Pf growth 48h	Pf growth 96h
Cc1ccc2oc(=O)cc(CN3CCC(C)CC3)c2c1	-3.3	-3.9	8.0	9.7%	?	5.86µM*
CCc1nccn1S(=O)(=O)c1cc(OC)ccc1OC	-1.3	-4.4	55.5	0.1%	0.0%	138.6%
CC(=O)NC(c1ccc(C)cc1)c1cc([N+](=O)[O-])c2cccnc2c1O (stereo unspecified)	-0.6	7.9	-98.9*	?	?	?
CC(C)c1ccccc1NC(=O)c1ccc2ncsc2c1	30.4*	39.1*	2.1	-10.4%	57.1%	67.5%
COc1ccc2c(c1)CC/C=C(/c1ccccc1)CCO2	/	/	-7.7	/	/	/
O=C(Nc1ccccc1)c1ccc2c(c1)CCN2S(=O)(=O)c1ccccc1	11.9	-4.0	9.7	?	3.7µM*	91.5%
CN(C)Cc1csc(NC(=O)Nc2cccc(C(F)(F)F)c2)n1	/	/	-25.8	/	/	/
Cc1ccc(COc2ccc(/C=N/O)cc2)cc1	43.1*	87.3*	-4.7	-9.5%	130.2%	41.3%
Cc1csc(NC(=O)C2CCN(S(=O)(=O)c3ccc4c(c3)oc(=O)n4C)CC2)n1	-7.2	-18.6	17.0	-12.8%	/	3.29µM*
O=C(Nc1ccccc1)Nc1cccc2nsnc12	34.4*	85.7	34.9	-26.2%	-25.4%	-0.8%
COC(=O)Nc1nnc(-c2ccccc2OC)s1	37.9*	74.3*	143.7	13.6%	124.3%	161.6%
COc1ccc(-n2ncc3c(N4CCN(c5cccc(C)c5)C(C)C4)ncnc32)cc1 (stereo unspecified)	/	/	-66.3*	/	/	/
NS(=O)(=O)c1ccc(N=Cc2c(O)c3ccccc3oc2=O)cc1	-1.9	-5.9	-1.3	0.7%	-27.0%	-21.9%
CC(C)(C)NC(=O)CCN(/N=C/c1ccc([N+](=O)[O-])o1)C1=NS(=O)(=O)c2ccccc21	-2.0	-2.3	-94.7*	?	-17.9%	?
CCOCCCn1c(=O)c2ccccc2n2c(=S)[nH]nc12	-1.9	-6.8	?	12.7%	-4.3%	-3.9%
Cc1ccc(-n2c(C)cc(/C=N/NC(=O)c3ccncc3)c2C)cc1	24.9*	17.6	-39.4	?	?	?
CN(C(=S)Nc1ccc(SC(F)F)cc1)c1ccc(O)cc1	23.5*	18.3	25.4	-7.4%	51.7%	22.7%
CCOc1cc2[nH]c(=O)n(CCCCC(=O)N3CCN(c4ccc(OC)cc4)CC3)c(=O)c2cc1OCC	/	/	3.5	/	/	/
COc1ccc(C(C(=O)c2ccccc2)c2ccccc2)cc1 (stereo unspecified)	/	/	-82.3*	/	/	/
COc1cc(C2CC(=O)N(CC(=O)Nc3ccccc3F)c3ccccc3S2)cc(OC)c1OC (stereo unspecified)	/	/	-37.2	/	/	/
Cc1csc(NC(=O)Nc2ccc(Cl)cc2)n1	47.7*	61.7*	15.5	-13.1%	/	/
